# Rows were chosen to be rich in hits. Some 7.3% of all compounds tested hit in one or more screens of this group.
# HCV inhibitor = inhibitors of hepatitis C virus infection | Potency, µM (top dose mostly 41.8 µM), for the others: at the top dose activity change, negative = inhibition, most hits filed as inhibitors | AID 651820 | Huh7.5.1 HCVcc-Cre infection, luciferase reporter, 44 h | actives 3.4% (n = 340,000); active = well fitted inhibition curve with a large enough effect; inconclusive = small, poorly fitted or top-dose-only effect, or another doubt; inactive = no such curve, though single readings can be large or run the other way; also: potency is read from the fitted curve at half-maximal effect
#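 Whole-lifecycle infectious HCVcc-Cre system; cells 1,000/well, compound then virus (~0.5 moi) added 4 h after plating, 44 h culture. Luciferase read 15 sec following 15 min substrate incubation, room temp.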
# FMDV antiviral = blocks foot and mouth disease virus; AID 1159524; FMDV antiviral cell-based qHTS; Potency, µM (highest dose often 57.9 µM), for inactives: at the top dose activity change, negative = inhibition, hits mostly inhibitors; actives 1.2% (n = 410,000); calls by dose curve; tested in HEK293T cells; also: read-out not given here; potency is read from the fitted curve at half-maximal effect; nearly all actives have a fitted effect of over 45% in size
# Vaccinia Venus = vaccinia inhibition (Venus reporter) | Vaccinia virus Venus reporter expression, fluorescence | Potency, µM (highest dose often 36.5 µM), for inactives: top-dose activity change, negative = inhibition, usual class: inhibitors | actives 0.46% (n = 330,000) | AID 720580; calls by dose curve; tested in A549 cells; also: potency is read from the fitted curve at half-maximal effect; nearly all actives have a fitted effect of over 30% in size
# HCMV inh = inhibitors of human cytomegalovirus. AID 1259415. HFF cells, HCMV-luciferase reporter, 72 h; stronger effect = lower value. activity change, negative = inhibition, % at 57.5 µM. actives 4.5% (n = 410,000); in the data active = activity change below about -60%; inconclusive = no clear call, values can overlap the other calls; inactive = above about -39%
#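 Screen run at 2 compound doses on HFFs infected with reporter HCMV, MOI 1 PFU/cell. Luciferase activity from cell lysates at 72 h post infection gave inhibition relative to buffer-only and Salinomycin wells.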
# VACV mCherry inh = vaccinia inhibition (mCherry reporter). Vaccinia virus mCherry reporter infection, fluorescence. Potency, µM (doses to about 36.5 µM), for inactives: top-dose activity change, negative = inhibition, usual class: inhibitors. actives 0.63% (n = 310,000). AID 720579; calls by dose curve; tested in A549 cells; also: potency is read from the fitted curve at half-maximal effect; nearly all actives have a fitted effect of over 35% in size
# An asterisk follows results filed as active; i = inactive; ? = inconclusive; nt = not tested or not shown; + = active, no number; ! = not active in a repeat; [ ] = dose if it differs, or a comment. % is scaled to controls: 0 for no effect and ±100 for the full control effect.
SMILES,HCV inhibitor,FMDV antiviral,Vaccinia Venus,HCMV inh,VACV mCherry inh
Cc1cc(C(C)(C)C)cc(CN2CCN(S(=O)(=O)c3cccs3)CC2)c1O,nt,?,-28%,-77*,-14%
CCN1CCN(CCNC(=O)c2ccc(/C=C3/Sc4ccccc4N(Cc4cccc(Cl)c4)C3=O)cc2)CC1,11µM*,-27%,?,-103*,-22%
COc1cc(=O)n2c(c1C(=O)NCc1ccco1)CCN(Cc1cccc(Cl)c1)CC2,nt,-15%,-4%,nt,-11%
Cc1cncn1CCc1nc2c3ccccc3nc(SCC(=O)Nc3cccc(Cl)c3)n2n1,?,-17%,?,-105*!,-13%
COc1cc(NC(=O)C2CCN(S(=O)(=O)c3c(C)noc3/C=C/c3c(C)cc(C)cc3C)CC2)cc(OC)c1,nt,-19%,-7%[7.34 µM],33,-12%[7.34 µM]
CCCCNC(=O)C(C)(C)n1cc(NC(=O)c2cc(C)oc2C)cn1,nt,nt,nt,3,nt
c1cncc(N=c2scc(-c3cccc4ccccc34)n2CCCn2ccnc2)c1,?,?,-14%,?,-14%
Cc1[nH]c2ccccc2c1/C=N/NC(=S)NC(C)C,10µM*,?,-30%,?,-28%
Cc1cc(/C=N/n2cnnc2)c(C)n1-c1ccc(OCc2ccc(Cl)cc2Cl)cc1,5.6µM*,-46%,?,nt,nt
COc1cc2cc(C(=O)N3CC(COS(C)(=O)=O)c4ccc(O)cc43)[nH]c2c(OC)c1OC (stereo unspecified),?,6.3µM*,35µM*,nt,?
COc1ccc(NC(=O)c2ccc(-c3ccccc3)cc2)cc1S(=O)(=O)N1CCOCC1,?,3.5µM*,-29%,-68*,?
CN1C(=O)/C(=C\C(=O)c2cccs2)c2ccccc21,13%,22µM*,-5%,-99*,i
CCOC(=O)c1c(NC(=O)C2CCCN(S(=O)(=O)c3ccc(C)cc3)C2)sc2c1CCCC2 (stereo unspecified),4%,-14%,-6%,-19,-14%
Cc1ccc([C@@H]2C[C@H]3[C@@H](CN2S(=O)(=O)c2ccc(Cl)cc2)C(=O)C[C@@H](c2cccc(Cl)c2)N3S(=O)(=O)c2ccc(C)cc2)cc1,nt,0%,-14%,-6,-2%
COc1cccc(/C=C2\SC(=O)N(CC(=O)NC3CCS(=O)(=O)C3)C2=O)c1 (stereo unspecified),12%,5%,nt,0,nt
CNC1=C(N(C(C)=O)c2ccc(Br)cc2)C(=O)c2ccccc2C1=O,?,8.9µM*,5.6µM*,-100*,?
CCOc1ccc(-n2nc3ccc(NC(=O)c4ccc(-c5cccc(Cl)c5)o4)cc3n2)cc1,nt,-24%,0%,-12,-4%
CC(C)(C)NC(=O)/C(=C/c1ccco1)c1ccccc1,-17%,-21%,9%,29,i
COc1cc(NC(=O)c2cc3c(=O)n(Cc4ccco4)ccc3nc2C)cc(OC)c1OC,nt,-11%,-10%,-28,-2%
CO[C@H]1[C@H](NC(=O)C(C)C)c2ccccc2C12CCN(Cc1c(C)nn(C)c1Cl)CC2,nt,9%,2%,nt,-8%
CC(=O)c1ccc(N2CCN(c3ncnc4c3nc3n4CCCC3)CC2)cc1,nt,18µM*,?,-86*,-27%
CCOC(=O)/C(=N/Nc1ccc(C)cc1)S(=O)(=O)c1ccc(Cl)cc1,-8%,53%,-3%,52,i
C[C@H]1O[C@@H](n2cc(F)c(=O)[nH]c2=O)[C@H](O)[C@@H]1O,6%,-27%,-17%,98,?
Cc1ccc(-c2nnc(Nc3ccc(Br)cc3)c3ccccc23)cc1S(=O)(=O)N1CCOCC1,nt,-1%,-16%,-14,-16%
CC(C)Oc1ccc(CNC(=O)c2ccc3nc(Cc4ccccc4)oc3c2)cc1,nt,-18%,5%,7,-6%
SMILES,HCV inhibitor,FMDV antiviral,Vaccinia Venus,HCMV inh,VACV mCherry inh
Cc1cc(NC(=O)c2ccc(OCC3CCCO3)cc2)ccc1Br (stereo unspecified),nt,-19%,-30%,-81*,-27%
COc1cccc(C(=O)Nc2ccc(-c3nc4ccccc4s3)cc2Cl)c1,nt,-19%,16%,-12,24%
C/C(CC(=O)Nc1cc(C)ccn1)=N\NC(=O)c1cccc(C)c1O,?,51%,-30%,-98*,?
O=C(CN1CCN(S(=O)(=O)c2ccc(Cl)cc2)CC1)N1CCCC1,17%,-11%,-12%,-15,-7%
CCNc1sc(C(=O)c2cccs2)c(N)c1-c1nc2ccccc2s1,5µM*,4%,-18%,-80*,-19%
CCOC(=O)c1noc2ncnc(N3CCN(c4ccccc4OC)CC3)c12,nt,-25%,-10%,-9,-14%
COc1ccc(OC)c(-c2cc(Cl)c3c(c2)CC(CNC(=O)/C=C/c2ccccn2)O3)c1 (stereo unspecified),nt,11%,-8%,nt,-2%
CN(C(=O)c1ccc(NC(=O)Cc2cccc(NC(=O)C3CCCN(C(=O)CCc4ccccc4)C3)c2)cc1)C1CCCC1 (stereo unspecified),?,0%,?,-5,-28%
COc1cc(CN2CCC3(CCC(CNC(=O)c4ccco4)O3)CC2)cc(OC)c1 (stereo unspecified),nt,-9%,-14%,nt,-14%
CC(NC(=O)CN(c1ccc(Cl)cc1Cl)S(=O)(=O)c1ccccc1)c1ccccc1 (stereo unspecified),nt,1%,-26%,-17,?
CCOC(=O)c1ccc2c(c1)N(Cc1cccc([N+](=O)[O-])c1)C(=O)c1ccccc1S2,nt,-21%,0%,8,-8%
CCC(OC(=O)C(C)N1C(=O)C(=O)c2ccccc21)C(=O)Nc1ccccc1OC (stereo unspecified),-17%,-4%,-3%,8,-29%
CCOC(=O)C1CCCN(Cc2nc(N)nc(Nc3ccc(Cl)cc3)n2)C1 (stereo unspecified),?,28µM*,-23%,?,-21%
CCc1ccc(-c2cc(C(=O)N3N=C(C(F)F)CC3(O)C(F)F)c3ccccc3n2)cc1 (stereo unspecified),?,6%,nt,-87*,nt
CC(=O)c1c(C)n(-c2cccc(Cl)c2)c2ccc(O)cc12,-23%,-14%,?,-68*,?
CCCN1CCCc2cc(CN(CCCN3CCOCC3)C(=O)Nc3ccc(Cl)c(Cl)c3)ccc21,nt,-26%,-11%,-15,-20%
CCOc1cc(C(=S)N2CCOCC2)ccc1OS(=O)(=O)c1ccc(NC(C)=O)cc1,7.1µM*,nt,-12%,-83*,-13%
O=C1C(Cl)=C(NCc2cccnc2)C(=O)c2ccccc21,13µM*,?,28µM*,-28,?
Cc1ccc(Sc2ncccc2[N+](=O)[O-])cc1,11%,0%,-10%,-19,?
COc1cc(NC(=O)COc2ccccc2[N+](=O)[O-])ccc1NC(=O)c1cccs1,?,-11%,?,?,-18%
CCc1sc(Nc2ccc(C)cc2Br)nc1-c1cc2cccc(OC)c2oc1=O,nt,-10%,-26%,-12,-16%
COc1ccc(Br)cc1C(C[N+](=O)[O-])c1c(N)n(C)c(=O)n(C)c1=O (stereo unspecified),4µM*,?,nt,-100*,nt
Cc1nc(N2CCc3ccccc3C2)[nH]c(=O)c1Cc1ccccc1,-1%,-6%,-4%,-22,-1%
Cc1cc2c(c(-c3cnccn3)c1)OC(CNC(=O)c1c(F)cccc1Cl)C2 (stereo unspecified),nt,-13%,0%,nt,-7%
Cc1nnc(N/N=C/c2ccc(Br)cc2)n1N,-15%,8%,nt,71,nt
CCN(CC)S(=O)(=O)c1ccc2oc(SCC3CN=C(c4ccc(OC)cc4)S3)nc2c1 (stereo unspecified),11µM*,?,nt,-67*,nt
COc1ccc(C(C(=O)NC2CCCCC2)N(C(=O)CCl)c2ccc(OC)cc2)cc1 (stereo unspecified),1µM*,8.9µM*,-17%,nt,i
C[C@H]1CN(S(=O)(=O)C(C)(C)C)[C@H](CCO)/C1=C\CCO,nt,nt,nt,22,nt

# High-throughput results as filed in PubChem.
